# High-throughput results: PubChem BioAssay, National Center for Advancing Translational Sciences (NCATS)
# AmpC detergent = AmpC beta-lactamase inhibition with detergent present. AmpC hydrolysis of nitrocefin, absorbance 480 nm, 0.01% Triton. P00811. hit rate 0.041% among 370,000. Potency, µM (highest dose often 114 µM), without a hit: at the top dose activity change, negative = inhibition, actives largely listed as inhibitors;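 further: 0% = no-compound wells and -100% = no-enzyme wells; nearly all actives have a fitted effect of over 25% in size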
# Target sequence (P00811 whole entry, looked up): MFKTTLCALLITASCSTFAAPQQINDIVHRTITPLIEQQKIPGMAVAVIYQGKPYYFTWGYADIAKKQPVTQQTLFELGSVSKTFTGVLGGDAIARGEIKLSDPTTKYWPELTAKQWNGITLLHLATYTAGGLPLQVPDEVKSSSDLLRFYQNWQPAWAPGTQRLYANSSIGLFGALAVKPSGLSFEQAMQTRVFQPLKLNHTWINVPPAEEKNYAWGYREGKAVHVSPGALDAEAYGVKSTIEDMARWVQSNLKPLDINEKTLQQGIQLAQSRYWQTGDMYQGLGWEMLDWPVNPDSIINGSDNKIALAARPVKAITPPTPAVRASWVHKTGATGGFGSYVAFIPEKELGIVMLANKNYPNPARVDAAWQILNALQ
#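 20 mM phosphate pH 7.0 + 0.01% (detergent screen) or 0.0001% Triton X-100; 5.3 nM AmpC reagent; cpd preinc 15 min RT; nitrocefin (800 uM stock) to start; A480 q20 s × 4 min; Activity was normalised to no-enzyme and no-compound control wells.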
# AMA1-RON2 inh = inhibitors of Plasmodium falciparum AMA1-RON2 interaction; hit rate 0.2% among 360,000; AID 720542; AlphaScreen AMA1-biotinylated RON2 peptide binding; Potency, µM (titrated, usually from 58.2 µM), without a hit: at the top dose activity change, negative = inhibition, most hits filed as inhibitors;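 further: 0% = vehicle wells and -100% = peptide control; nearly all actives have a fitted effect of over 45% in size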
#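 AMA1 (3D7) with his tag at 25 nM final met compounds first, then biotinylated RON2 peptide at 25 nM; detection used donor plus acceptor beads, 10 µg/mL apiece, read by AlphaScreen after 30 min at room temperature.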
# Sm TGR block = blocks Schistosoma mansoni thioredoxin glutathione reductase. Q962Y6. purified TGR, DTNB reduction, TNB absorbance 405 nm. Potency, µM (titrated, usually from 114 µM), for the others: top-dose activity change, negative = inhibition, usual class: inhibitors. hit rate 3% among 360,000. AID 485364; further: nearly all actives have a fitted effect of over 60% in size
#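 TGR 20 nM + NADPH 100 uM (dispensed conc.), cpd preinc 15 min RT; start with NADPH (500 uM addition) then DTNB (15 mM addition). Kinetic TNB absorbance, 405 nm filter. Four-parameter Hill fit across titration.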
# AmpC inh no detg = blocks E. coli AmpC beta-lactamase in detergent-free assay | P00811 | AmpC nitrocefin hydrolysis, absorbance 480 nm, 0.0001% Triton | Potency, µM (top dose mostly 57.1 µM), inactives show at the top dose activity change, negative = inhibition, hits mostly inhibitors | hit rate 0.52% among 330,000 | AID 485341;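 further: plate controls were no compound for no effect and no enzyme for full effect; nearly all actives have a fitted effect of over 20% in size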
#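 AmpC (5.3 nM in the dispensed reagent) in 20 mM phosphate pH 7.0 with 0.01% (detergent screen) or 0.0001% Triton X-100 was preincubated with compounds for 15 min at room temperature. Nitrocefin was then added from an 800 uM solution, and hydrolysis was followed at 480 nm.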
# RE007 growth inh = less growth of the S. pombe RE007 Vpr strain; S. pombe RE007 Vpr strain, BacTiter-Glo ATP luminescence, 24 h; Potency, µM (top dose mostly 92.2 µM), inactives show top-dose activity change, negative = less growth, hits mostly inhibitors; hit rate 0.21% among 360,000; active means well fitted falling curve with a large enough effect; inconclusive means small, poorly fitted or top-dose-only effect; inactive means no such curve, though single readings can be large or run the other way; further: nearly all actives have a fitted effect of over 50% in size
#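 Fission yeast strain RE007, carrying one chromosomally integrated HIV-1 vpr copy, was seeded at OD 0.01 in PMG+AL medium with 23 nL pinned compound. After 24 h at 30 °C and 99% humidity, viability was read by BacTiter-Glo luminescence.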
# Numbers without * were called inactive; ? = inconclusive; · = no result given; [ ] = dose if it differs, or a comment. Rows were chosen to be rich in hits. Some 3.2% of all compounds tested hit in one or more screens of this group. Unless noted, the call rests on the fitted dose curve; in most records, active means well fitted curve in the direction sought with a large enough effect; inconclusive means small, poorly fitted or top-dose-only effect, or another doubt; inactive means no such curve, though single readings can be large; an effect the other way counts as inactive or inconclusive. Unless noted, on the % scale 0 is the no-effect control and ±100 the full control effect; potency means the concentration at half of the fitted maximal effect.
SMILES,AmpC detergent,AMA1-RON2 inh,Sm TGR block,AmpC inh no detg,RE007 growth inh
CN(Cc1ccccc1)C(=C(Cl)Cl)/C(=C1/NCCN1C)[N+](=O)[O-],9%,18%,-16%,-8%,0%
O=C(O)/C(=C\c1ccc(-c2ccccc2[N+](=O)[O-])o1)c1ccccc1,?,-11%,35µM*,-29%,-14%
COc1ccc(C(=O)c2coc3c2C(=O)C(=O)c2ccccc2-3)cc1,-1%,-23%,-25%,-48%,40µM*
Cc1ccc(CN(C(=O)COc2ccc(F)cc2)C2CCS(=O)(=O)C2)o1 (stereo unspecified),21%,·,-4%,·,·
COC(=O)CS(=O)(=O)c1ccc2c(c1)CC(=O)N2,2%,8%,7%,0.14µM*,9%
CCc1nnc(NC(=O)CSc2nccn2Cc2ccc(F)cc2)s1,16%,·,7%,·,·
CC1CCN(CC(=O)NNC(=O)c2cccc(Br)c2)CC1,-4%,43%,4%,-2%,-3%
CCCCNc1ncnc2c1nnn2C,-1%,·,4%,·,·
COc1ccc(C(C)=O)cc1COC(=O)c1cc(C)nc2ccccc12,0%,11%,3.5µM*,12%,1%
O=C1c2ccccc2C(=O)N1CCc1nc2ccccc2c(=O)n1Cc1ccco1,-14%,3%,35µM*,-13%,-10%
Cn1cnc([N+](=O)[O-])c1Oc1ccccc1,3%,14%,35µM*,-9%,4%
O=C1CC(=O)CC(c2ccccc2)C1,-6%,-3%,-7%,-31%,-12%
CCN(CC)c1cc(NCCO)c([N+](=O)[O-])c2nonc12,3%,-1%,-11%,3%,-15%
CCOC(=O)c1c(C)[nH]c(CCC(=O)NCc2ccccc2C)c1C,7%,·,22%,·,·
COc1ccc(-c2noc(CN(C(=O)c3cc(OC)c(OC)cc3OC)C(C)C)n2)cc1,-4%,·,2%,·,·
COc1ccccc1-c1ccc(/C=C2\C=CC(=O)O2)o1,2%,38%,14µM*,-30%,-12%
CCCSc1nnc(NC(=O)Cc2coc3cc(C)ccc23)s1,14%,·,1%,·,·
Cc1ccc(NC(=O)CN2C(=O)N/C(=C/c3cc(C)n(-c4cccc(C(=O)O)c4)c3C)C2=O)cc1,1%,-4%,20µM*,-4%,-9%
O=C(NP(=O)(N1CCCC1)N1CCCC1)C1=C(N2CCOCC2)/C(=C/c2cccc([N+](=O)[O-])c2)CC1,-2%,5%,18µM*,-4%,-15%
CCCc1nn2c(=O)cc(COC(=O)c3ccc(NC(=O)COc4ccccc4F)cc3)nc2s1,14%,·,9%,·,·
Cn1c(=O)c(=O)n(C)c2cc(S(=O)(=O)CCC(=O)N3CCOCC3)ccc21,6%,4%,6%,4µM*,9%
Cc1cccc([C@@H]2C[C@H]3CN(Cc4cccc(Cl)c4)C(=O)[C@]34CCCN24)n1,-2%,1%,28µM*,81%,-9%
COc1ccc(NC(=S)NC(NC(=O)CF)C(Cl)(Cl)Cl)cc1[N+](=O)[O-] (stereo unspecified),-1%,-4%,35µM*,-29%,-3%
COC(=O)c1sc2cccc(F)c2c1S(=O)(=O)Nc1cc(C)c(Cl)cc1OC,13%,·,0%,·,·
Cc1nc(-c2ccccc2)sc1-c1n[nH]c(=S)n1C,-3%,79%,8%,-17%,5%
COc1ccc(C[C@@H]2CN3C(=NC[C@@H]3C)N2C[C@H](C)NC(=O)c2ccc(C)c(Br)c2)cc1,7%,-24%,22µM*,18%,-9%
